Source: PubChem BioAssay (National Center for Advancing Translational Sciences (NCATS))
HT1080-NT tox: kills 2HG-producing HT-1080-NT fibrosarcoma cells; AID 686970; HT-1080-NT fibrosarcoma viability, CellTiter-Glo ATP luminescence, 48 h; Potency, µM (series often up to 46.1 µM), inactives show at the highest dose activity, negative = less viability, most hits filed as cytotoxic; actives 1.6% (n = 360,000);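 also: NT is the 2HG producing partner of a matched IDH1 knockdown line; potency is read from the fitted curve at half-maximal effect; 0% = DMSO-treated cells and -100% = media-only wells without cells; nearly all actives have a fitted effect of over 55% in size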
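Viability of the 2HG-overproducing fibrosarcoma line after 48 hours of compound exposure at 37 degrees C was determined by luminescence with CellTiter-Glo, and concentration-effect curves were then fitted and categorized.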
HT1080 IDH1KD tx: HT-1080 IDH1 knockdown cell toxicity (counter line). HT-1080 IDH1 knockdown viability, ATP luminescence, 48 h. Potency, µM (top dose mostly 46.1 µM), inactives show top-dose activity, negative = toxicity, actives largely listed as cytotoxic. actives 2% (n = 360,000). AID 686971;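 also: potency is read from the fitted curve at half-maximal effect; 0% = DMSO wells and -100% = cell-free medium wells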
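In this qHTS, HT-1080 cells depleted of IDH1 are exposed for 48 h at 37 °C to compound titrations. Toxicity is scored from CellTiter-Glo luminescence, with DMSO as full viability and medium alone as none.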
ELG1 repair inh: blocks ELG1-dependent DNA repair in HEK293T cells | HEK293T ELG1-luciferase reporter, luminescence, 16 h; DNA damage induced by 5-fluorouridine | Potency, µM (doses to about 46.1 µM), for inactives: at the top dose activity change, negative = inhibition, usual class: inhibitors | actives 2.3% (n = 330,000) | AID 504467; also: potency is read from the fitted curve at half-maximal effect; nearly all actives have a fitted effect of over 55% in size
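In this reporter screen, reduction of luminescence relative to DMSO vehicle indicated activity. Compounds and 5-fluorouridine were added together to 2,000 cells per well, incubated for 16 hr at 37 °C, then developed with ONE-Glo.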
DT40 TDP1 no CPT: qHTS for Inhibitors of human tyrosyl-DNA phosphodiesterase 1 (TDP1): qHTS in cells in absence of CPT. DT40 Tdp1-/- hTDP1 cells, no CPT, ATP luminescence, 48 h. Potency, µM (titrated, usually from 46.2 µM), inactives show top-dose activity change, negative = growth inhibition, usual class: inhibitors. actives 15% (n = 420,000); also: potency is read from the fitted curve at half-maximal effect; nearly all actives have a fitted effect of over 55% in size
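Luminescent ATP content (CellTiter-Glo) served as the growth readout. Knockout chicken DT40 cells expressing human TDP1 were exposed to compounds without camptothecin for a minimum 48 hr at 37 °C.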
DT40 TDP1 CPT: growth inhibition of DT40 Tdp1-/-;hTDP1 cells with camptothecin (screen for TDP1 inhibitors) | chicken DT40 Tdp1-/-;hTDP1 cells + 20 nM CPT, ATP luminescence, 48 h | Potency, µM (series often up to 46.2 µM), inactives show at the highest dose activity change, negative = growth inhibition, actives largely listed as inhibitors | actives 12% (n = 420,000) | AID 686979; also: potency is read from the fitted curve at half-maximal effect; nearly all actives have a fitted effect of over 55% in size
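Chicken DT40 Tdp1-/- cells stably complemented with human TDP1 were seeded at 400 cells/well in medium containing 20 nM camptothecin, exposed to pin-transferred compounds, and grown at 37 °C for at least 48 hr. Viability was read as ATP luminescence.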
IL1B secr inh: blocks inflammasome-driven IL-1 beta release; THP-1 LPS/ATP IL-1B secretion, AlphaLISA, 16 h; active compounds read low; activity change, % at 57.5 µM; actives 4.7% (n = 360,000); AID 743279; in the data active = activity change below about -50%; inconclusive = mostly about -30% to -49%
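Secreted IL-1B measured by AlphaLISA bead assay after 16 h compound exposure of THP-1 cells; compounds (final up to 57.5 uM) added 1 h before LPS (250 ng/mL) and ATP (1.25 mM) stimulation; lower signal means less secretion.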
Numbers without * were called inactive; ? = inconclusive; . = no result given; [ ] = dose if it differs, or a comment. Compounds with a hit are over-represented: about 19% of the library has one in this group of screens. Unless noted, calls follow the shape of the dose curve; as a rule, active = well fitted curve in the direction sought with a large enough effect; inconclusive = small, poorly fitted or top-dose-only effect, or another doubt; inactive = no such curve, though single readings can be large; an effect the other way counts as inactive or inconclusive. Unless noted, % is scaled to controls: 0 for no effect and ±100 for the full control effect.

SMILES	HT1080-NT tox	HT1080 IDH1KD tx	ELG1 repair inh	DT40 TDP1 no CPT	DT40 TDP1 CPT	IL1B secr inh
Cc1cc(C)c2c(=O)n3c(nc2c1)C(Cc1ccc(O)cc1)NC(=O)c1cc2ccccc2cc1-3 (stereo unspecified)	?	?	.	18µM*	16µM*	-16
COc1cc(CNc2ccc(C)c(C)c2)cc(OC)c1OC	5µM*	4µM*	?	1.3µM*	2.1µM*	25
COc1ccccc1/C=N/NC(=O)c1cccc2ccccc12	-17%	-4%	13%	?	23µM*	-11
CC(C)NC(=O)C1(C)CSCC(=O)N1C1CC1 (stereo unspecified)	11%	8%	.	5%	-21%	0
Cc1ccccc1Cn1c2ccccc2c2cnn(CC(=O)NCc3ccccn3)c(=O)c21	?	?	5%	?	?	4
COCCC(=O)N1CCC(Oc2ccc(C(=O)N3CCCCCC3)cc2)CC1	-5%	10%	15%	-33%	?	14
Cc1cc(C)c(C(N)=O)c(Nc2ccc3c(c2)OCCO3)n1	10%	6%	-2%	7.3µM*	?	-16
CCCNC(=O)Nc1nc(C(N)c2ccc(OC)cc2)cs1 (stereo unspecified)	24%	4%	.	-22%	-21%	-6
COc1ccc(/C(C)=N/NC(=S)NCCc2ccccc2)c(O)c1	?	?	?	0.58µM*	0.65µM*	51
CCN(c1ccccc1)S(=O)(=O)c1ccc(NCC2COc3ccccc3O2)nc1 (stereo unspecified)	-28%	?	?	?	26µM*	?
CCOC(=O)C(=Cc1ccc(-n2cncn2)cc1)C(=O)OCC	16µM*	5.2µM*	18µM*	13µM*	12µM*	-99*
O=C(Nc1nc2ccccc2n1CCOc1ccc(Cl)cc1)c1ccco1	-16%	-19%	?	18µM*	26µM*	75
CCOc1cccc(C(=O)N/N=C/c2ccoc2)c1	7%	8%	?	7%	-8%	5
COc1ncc2ncc(=O)n(C[C@H]3CCCO3)c2n1	.	.	.	4%	0%	.
Cc1cc(C)n2nc(CNC(=O)c3ccc(Cl)cc3)nc2n1	.	.	.	-4%	-8%	.
O=C(NCC1CCCO1)c1cc2n(n1)C(C(F)(F)F)CC(c1ccc(F)cc1)N2 (stereo unspecified)	2%	8%	-3%	?	-20%	-4
Cc1ccsc1/C=N/NC(=O)c1cccc(S(=O)(=O)Nc2ccccc2Cl)c1	-10%	-9%	2%	-12%	-16%	0
COCC(=O)O[C@]1(CCN(C)CCCc2nc3ccccc3[nH]2)CCc2cc(F)ccc2[C@@H]1C(C)C	?	?	?	16µM*	21µM*	-25
Cc1c(C(=O)c2ccc([N+](=O)[O-])cc2)c(=O)n(C)c(=O)n1C	3%	13%	8%	-5%	-8%	20
Cc1ccc(-n2nnnc2-c2cnc(-c3cccnc3)nc2C(F)(F)F)cc1	-1%	-12%	3%	5.8µM*	18µM*	-4
Cc1ccc(-c2csc3ncnc(Sc4nnc(CN5CCCCCC5=O)o4)c23)cc1	0%	-11%	?	6.5µM*	4.1µM*	-98*
Cc1ccccc1C(=O)N1CCN=C1SCc1ccc([N+](=O)[O-])cc1	1%	-17%	?	?	-26%	-77*
COc1cccc2sc(NN)nc12	-22%	?	-1%	?	?	-1
Cc1ccc(-c2noc(CCCC(=O)N3CCOCC3)n2)cc1	-1%	2%	-23%	-29%	-22%	21
COc1ccc(NS(=O)(=O)c2cc(NC(=O)C3=NN(c4ccccc4)C(=O)CC3)ccc2C)cc1	-2%	-27%	.	-27%	?	8
SMILES	HT1080-NT tox	HT1080 IDH1KD tx	ELG1 repair inh	DT40 TDP1 no CPT	DT40 TDP1 CPT	IL1B secr inh
CC(C)=CCC[C@H](C)C[C@@H]1Cc2[nH][nH]c(=O)c2[C@@H](c2ccc(F)cc2)O1	-30%	-28%	.	?	?	-17
COc1ccc(-c2nnc(SCC(=O)Nc3ccc(C(C)=O)cc3)nc2-c2ccc(OC)cc2)cc1	.	.	.	10µM*	12µM*	.
COc1ccccc1Cc1c(-c2ccc(OC)c(OC)c2)nc2cc(C)c(Br)c(C)n12	?	-22%	.	?	?	-12
COc1ccc(-n2c(=O)c3c(c4cc(OC)ccc4n3C)n(Cc3cccc(OC)c3)c2=O)cc1	.	.	.	-16%	-20%	.
COC(=O)[C@H](CC(C)C)N1Cc2cc(OC)cc(OC)c2-c2ccccc2S1(=O)=O	-7%	-3%	?	16µM*	?	-7
CC(=O)NCCNC(=O)C1Cc2c(-c3ccc(Cl)cc3)ccnc2O1 (stereo unspecified)	-11%	2%	.	-1%	-6%	23
COc1ccc(S(=O)(=O)c2cn(C)c3ccc(C)cc3c2=O)cc1	.	.	.	-29%	-14%	.
Cc1cc(N/N=C/c2ccc(F)cc2)nc(-n2nc(C)cc2C)n1	?	1.8µM*	?	3.7µM*	2.9µM*	48
COC(=O)C(Cc1ccc(O)cc1)NC(=O)Cn1cc(C)c(=O)[nH]c1=O (stereo unspecified)	-1%	-4%	.	-3%	-1%	11
COC(=O)c1ccccc1NC(=O)COc1ccc(S(=O)(=O)NC(C)C)cc1	-14%	-3%	-3%	?	?	-5
Cc1ccccc1C(=O)Nc1ccc(Br)cn1	?	-6%[9.24 µM]	?	21µM*	9.2µM*	5
C=CCC[C@H](Cc1ccc(F)cc1)C(=O)OC[C@H](C)NC(=O)[C@@H](CC=C)CC(=O)N[C@H](CO)Cc1ccccc1	-17%	-11%	?	?	?	-2
CCOc1ccc(/C=C/c2nc(C#N)c(Nc3ccc(OCC)cc3)o2)cc1	.	.	.	23µM*	23µM*	.
CCOC(=O)C(C)NC(=O)CCc1nnc2ccc(N3CCC(C)CC3)nn12 (stereo unspecified)	-11%	-12%	6%	?	?	-97*
O=S1(=O)CC(O)C(N=Nc2c(O)n(Cc3ccccc3)c3ccccc23)C1 (stereo unspecified)	-6%	-16%	0%	12µM*	16µM*	-2
NC(=O)C1(N2CCCCC2)CCN(C2CC(=O)N(Cc3cccs3)C2=O)CC1 (stereo unspecified)	16%	3%	9%	-4%	17%	-10
Cc1cc(NC2CCCCC2)n2c(n1)nc1ccccc12	0%	5%	2%	?	-10%	17
S=C(Nc1ccc(Br)cc1)NC1CCCC1	-10%	-9%	?	21µM*	?	-62*
CCc1ccc(NC(=O)C(C)Sc2nnc(CN3CCCC3)o2)cc1 (stereo unspecified)	6%	7%	13%	5%	-10%	8
